An excerpt weighted towards active compounds, which were near 21% of everything screened.
NS1 function inh – blocks influenza NS1 protein function; Potency, µM (series often up to 46.1 µM), for inactives: at the highest dose activity, positive = more growth; 270,000 tested, 0.4% active; calls by dose curve; further: potency means the concentration at half of the fitted maximal effect; actives are rising curves; nearly all actives have a fitted effect of over 50% in size
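Compounds were scored for reversing the slow growth caused by influenza A NS1 in S. cerevisiae, measured by optical density at 600 nm. Assay medium contained 2% galactose at pH 6.0; NS1-free yeast of the same strain were the positive control.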
Pf growth 48h – inhibits P. falciparum growth in the first generation, 48 h; AID 504832; P. falciparum luciferase growth in erythrocytes, 48 h; 310,000 tested, 5.9% active; Potency, µM (series often up to 28.7 µM), inactives show at the top dose activity change, negative = inhibition, usual class: inhibitors; further: potency means the concentration at half of the fitted maximal effect; on the % scale 0 is the no-effect control and ±100 the full control effect
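Luciferase-expressing P. falciparum in infected erythrocytes (2% hematocrit, 0.1% parasitemia final) in RPMI 1640/0.5% Albumax were exposed to compound for 48 hours at 37 C, 5% CO2; growth read as luminescence.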
CHX counter – counter-screen hit for Shiga toxin inhibitors, cycloheximide | AID 2314 | 300,000 tested, 12% active | cell reporter, cycloheximide protein synthesis inhibition counterscreen | max response, %; in the data active means max response mostly above about 13%, no sharp cut-off; inactive means mostly below about 14%; further: read at 38.3 µM for the half of the compounds with a filed dose; 0% is about no effect
Shiga toxin inh – Shiga toxin inhibition; Vero cells, Shiga toxin protein synthesis inhibition reporter; inhibition, % at 38.7 µM; 290,000 tested, 9.2% active; in the data active means inhibition mostly above about 28%, no sharp cut-off; inactive means mostly below about 43%; further: 0% is about no effect
Pf growth 96h – P. falciparum growth inhibition at 96 hour, primary screen for plastid delayed-death inhibitors; Potency, µM (doses to about 28.7 µM), for the others: top-dose activity change, negative = inhibition, actives largely listed as inhibitors; 320,000 tested, 6.9% active; AID 504834; P. falciparum luciferase reporter growth, 96 h; further: potency means the concentration at half of the fitted maximal effect; on the % scale 0 is the no-effect control and ±100 the full control effect
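Parasite growth measured via integrated firefly luciferase reporter in P. falciparum. Infected erythrocytes at 2% hematocrit, 0.05% parasitemia final were treated 96 hours at 37 C under 5% CO2, and luminescence was read.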
* marks the source's active call; other numbers are inactive results; i = inactive; ? = inconclusive; · = no result shown; + = active, no number; [ ] = dose if it differs, or a comment. Unless noted, the call rests on the fitted dose curve; in most records, active means well fitted inhibition curve with a large enough effect; inconclusive means small, poorly fitted or top-dose-only effect, or another doubt; inactive means no such curve, though single readings can be large or run the other way.

SMILES | NS1 function inh | Pf growth 48h | CHX counter | Shiga toxin inh | Pf growth 96h
Cc1ccc(C)c(NC(=O)CSc2nnc(CCNC(=O)OC(C)(C)C)o2)c1 | 9.5% | · | -7.2 | -11.0 | -11.2%
N#CC1=C2N=C(N)c3c(sc4c3CCCCC4)N2C2=C(C(=O)CCC2)C1c1ccccc1 (configuration not stated) | ? | 2.94µM* | 36.0 | 64.8 | 4.65µM*
O=[N+]([O-])c1ccccc1/C=C/C=N/n1c(-c2ccccc2F)n[nH]c1=S | 11.5% | 8.2% | 10.0 | 14.3 | 0.7%
CCN(Cc1ccccc1)C(c1cc2ccc(C)cc2[nH]c1=O)c1nnnn1CCOC (configuration not stated) | -2.9% | 0.0% | -5.6 | -21.4 | ·
Cc1ccccc1NC(=O)CSc1ccc(-c2cccnc2)nn1 | 7.4% | -28.9% | -1.9 | -9.0 | 10.4µM*
O=S(=O)(Nc1nc2ccccc2nc1N1CCN(CCO)CC1)c1cc(F)ccc1F | · | -7.0% | · | · | ?
CN1CCN(c2ccccc2NC(=S)NC(=O)c2cc3ccccc3o2)CC1 | 15.0% | ? | 5.1 | -9.6 | 19.4%
O=C(OCc1ccc(Br)cc1)c1cccnc1 | -51.3% | 3.9% | -3.0 | 2.5 | 17.4%
CC1=CC(C)(C)N=C(Nc2ccc(C)cc2)S1 | -11.5% | · | 50.4* | 44.5 | 10.4µM*
C/C(=N/Oc1nc(C)cc(C)n1)c1ccc(F)cc1 | -32.5% | 37.6% | 20.8* | 41.0 | 6.7%
c1ccc(-c2nnc(-c3ccco3)o2)cc1 | -63.2% | 220.9% | 43.0* | 114.6* | 126.7%
COc1ccc2c(c1)Cc1sc(NC(=O)c3cccs3)nc1-2 | -7.6%[9.22 µM] | 5.86µM* | 74.0* | 149.1* | -10.4%
Cc1cccc2sc(NC(=O)[C@@H]3CCCN3C(=O)c3cccs3)nc12 | 12.7% | 5.1% | -0.2 | 13.8 | 21.7%
CC(Oc1ccccc1)C(=O)Nc1nnc(S(=O)(=O)Nc2ccccc2)s1 (configuration not stated) | 7.3% | 39.4% | 2.2 | -3.9 | 110.9%
Cc1c(C(=O)OCc2ccccc2)[nH]c2c1C(=O)CC(c1ccco1)C2 (configuration not stated) | -0.3% | 1.47µM* | -3.1 | -7.8 | 2.9%
Cc1oc(-c2cc(F)ccc2F)nc1CN1CCN(c2ncnc3ccccc23)CC1 | 5.0% | -26.7% | 24.6* | 18.8 | -17.1%
CCN(CC(=O)NCc1cccs1)C(=O)c1cccc(S(=O)(=O)Nc2ccc(C)cc2)c1 | · | -4.1% | · | · | -3.1%
CCOc1ccc(-c2cc(C(=O)N3CCN(c4ccccn4)CC3)c3ccccc3n2)cc1 | -31.4% | -43.8% | 35.2* | 53.9* | ·
Cc1ccc(-c2cc(=O)c3cc(F)ccc3[nH]2)cc1 | 11.1% | ? | 15.7* | 17.7 | 10.4µM*
c1ccc(NC2=Nc3cccc4cccc2c34)cc1 | · | -3.6% | 21.5* | 6.2 | 104.0%
CCCCCc1nc2c(=O)n(C)c3ccccc3c2o1 | -30.6% | ? | 64.4* | 123.4* | 1.6%
Cc1ccc2nc(SCc3ccc([N+](=O)[O-])cc3)nc(C)c2c1 | -2.3% | 2.0% | -2.2 | 13.1 | 3.3%
CC(C)Sc1cc(N2CCCC2)nc(-c2ccc(F)cc2)n1 | 0.5% | 13.1µM* | 7.2 | -5.8 | ?
O=C(Nc1ccc([N+](=O)[O-])cn1)c1cccnc1 | 1.4% | 2.1% | -2.2 | · | -14.1%
CCOc1ccc(NC(=O)Cn2c(=O)n(CC3CCCO3)c(=O)c3ccccc32)cc1 (configuration not stated) | · | -26.4% | 2.8 | -11.0 | ?
SMILES | NS1 function inh | Pf growth 48h | CHX counter | Shiga toxin inh | Pf growth 96h
Cc1ccccc1Nc1c(-c2ccc(N3CCOCC3)cc2)nc2cnccn12 | 5.4% | -11.1% | 24.9* | 72.7 | -21.3%
Cc1c(C(=O)N2CCCCCC2)c(S(=O)(=O)NCc2ccccc2Cl)c(C)n1C | 5.9% | ? | 3.0 | -3.3 | 24.7%
Cc1cccc(NC(=O)c2nc[nH]c2C(=O)N[C@@H](CCCCNC(=O)OC(C)(C)C)C(=O)OC(C)(C)C)c1 | ? | 4.65µM* | -2.8 | -6.4 | 6.57µM*
CCCN(CCC)CCNC(=O)c1cc2c(-c3ccccc3F)nn(C)c2s1 | -3.7% | 3.29µM* | -3.6 | -7.8 | 1.2%
CC1CCCCN1CC(O)COCc1ccc(Cl)cc1 (configuration not stated) | -10.6% | 28.4% | -1.4 | 1.3 | 1.5%
CCOc1ccc(Nc2cc(C)c3ccccc3n2)cc1 | -39.9% | -22.3% | 49.0* | 93.9* | ?
COc1ccc(C2CC(c3ccc4ccccc4c3OC(C)=O)=NN2C(C)=O)cc1 (configuration not stated) | 3.4% | ? | 24.5* | 59.5* | 21.0%
CC(=O)CSc1nc2c(c(=O)[nH]c(=O)n2C)n1CCCc1ccccc1 | 2.1% | -16.7% | -2.4 | · | ?

From PubChem
